Some test systems named below: SK-MEL-2 melanoma; EKVX NSCLC; SN12C renal; UO-31 renal; TK-10 renal; ACHN renal; CAKI-1 renal; A498 renal; CCRF-CEM leukemia; MOLT-4 leukemia.
Experiment in all cases: NCI-60 one-dose screen, 48 h (100 = growth as untreated, 0 = no growth, -100 = all killed)
Common to all, as to conditions: 10 µM unless noted

Compounds without any hit were thinned out: in the full panel of roughly 83,000, 20% have a hit.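 Interpretation: 100, growth as untreated; towards 0, rising growth inhibition; 0, no net growth; 0 to -100, cell death. Compounds scoring below 10 were considered active.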 Unmarked numbers belong to inactive results. Calls of active or inactive are those of the source.

For the molecule `CC(C)c1sc(NC(=O)c2cc(NC(=O)c3cc(NC(=O)c4cscn4)cn3C)cn2C)nc1C(=O)NCCCN(C)C`, the growth with SK-MEL-2 melanoma is -79.4% (active); in the assay with EKVX NSCLC, 27%; with SN12C renal, 19.1%; in the assay on UO-31 renal, 85%; with TK-10 renal it was 85.3%; in the assay on ACHN renal, 98.7%. The growth in the assay on CAKI-1 renal was 91%; with A498 renal it was 113%; in the assay on CCRF-CEM leukemia, 1.16% (active); in the assay with MOLT-4 leukemia it was 5.49% (active).
With `CC(=O)Oc1ccccc1C(=O)[Se]CC(=O)Nc1cccc(C(F)(F)F)c1`, the growth in the assay on SK-MEL-2 melanoma is -21% (active); with EKVX NSCLC, -96.7% (active); with SN12C renal it was -80.3% (active); with UO-31 renal, -85% (active); with TK-10 renal, -83.8% (active); in the assay with ACHN renal, -34.8% (active). Further, the growth in the assay on CAKI-1 renal was -74.4% (active); in the assay with A498 renal, -61% (active); in the assay on CCRF-CEM leukemia, 24.6%; in the assay with MOLT-4 leukemia, 11.7%.
In the case of `N#Cc1c(-c2ccccc2Cl)cc(-c2c[nH]c3ccccc23)[nH]c1=O`, the growth in the assay with SK-MEL-2 melanoma is 49%; in the assay with EKVX NSCLC it was 68.1%; in the assay with SN12C renal, 61.5%; in the assay on UO-31 renal it was 58.7%; in the assay on TK-10 renal, 102%; in the assay on ACHN renal, 63.9%. The growth in the assay with CAKI-1 renal is 55.5%; with A498 renal, 116%; in the assay on CCRF-CEM leukemia, 32.2%; in the assay on MOLT-4 leukemia it was 34.7%.
Turning to `CC(C)c1ccc2c(N)c(C(=O)Nc3cccc(C(F)(F)F)c3)sc2n1`, the growth is 89.5% in the assay on SK-MEL-2 melanoma; 47.4% in the assay on EKVX NSCLC; 76.2% in the assay on SN12C renal; 77.9% in the assay with UO-31 renal; 97.3% in the assay on TK-10 renal; 76% with ACHN renal. The growth was 74% in the assay with CAKI-1 renal, 143% in the assay with A498 renal, 38.9% in the assay on CCRF-CEM leukemia and 56.4% in the assay with MOLT-4 leukemia.
Regarding `C=C1CCC2C3(C)COC(c4ccco4)OC3CCC2(C)C1CC(Sc1ccccc1)C1=CCOC1=O` (stereo not given), the growth with SK-MEL-2 melanoma is 80%; with EKVX NSCLC it was 105%; in the assay with SN12C renal, 21.4%; with UO-31 renal, 51.8%; in the assay with TK-10 renal, 123%; with ACHN renal, 70.3%. For the same molecule, the growth is 88.2% with CAKI-1 renal, 137% with A498 renal, 0.425% (active) in the assay on CCRF-CEM leukemia and 16.9% with MOLT-4 leukemia.
With `CC(=O)c1c(N)c(C#N)cn1-c1ccc(Cl)cc1Cl`, the growth was 90.4% in the assay with SK-MEL-2 melanoma; 93.8% in the assay on EKVX NSCLC; 100% in the assay on SN12C renal; 68.4% with UO-31 renal; 160% with TK-10 renal; 102% with ACHN renal. Moreover, the growth in the assay on CAKI-1 renal was 97.1%; with A498 renal it was 112%; in the assay with CCRF-CEM leukemia, 99.3%; in the assay with MOLT-4 leukemia it was 102%.
With `COc1c(F)ccc(C(=O)Nc2ccc3nc(NC(=O)C4CCCN(S(=O)(=O)C5CC5)C4)sc3c2)c1F` (stereo not given), the growth is 54.9% in the assay on SK-MEL-2 melanoma; 31.5% in the assay on EKVX NSCLC; 65% with SN12C renal; 43.1% in the assay with UO-31 renal; 74.5% in the assay on TK-10 renal; 47% with ACHN renal. Besides, the growth in the assay on CAKI-1 renal was 46.6%; in the assay on A498 renal, 76%; in the assay with CCRF-CEM leukemia it was 18%; in the assay on MOLT-4 leukemia, 3.08% (active).
Regarding `CCCSc1nc(Nc2ccc(S(N)(=O)=O)cc2)c(C#N)c(-c2cc(OC)c(OC)c(OC)c2)n1`, the growth in the assay with SK-MEL-2 melanoma was 43%; in the assay with EKVX NSCLC, 36.6%; with SN12C renal, 20.4%; in the assay on UO-31 renal, 2.53% (active); in the assay with TK-10 renal, 50.4%; with ACHN renal, 11.8%. Moreover, the growth with CAKI-1 renal was 25.6%; in the assay with A498 renal, 80.8%; in the assay with CCRF-CEM leukemia, 8.03% (active); in the assay on MOLT-4 leukemia, -35.8% (active).
As for `N#Cc1ccc(C(=O)Nn2c(N)cc3ccccc3c2=O)cc1`, the growth was 104% in the assay with SK-MEL-2 melanoma; 85.8% in the assay with EKVX NSCLC; 89.9% in the assay with SN12C renal; 64.9% in the assay with UO-31 renal; 119% with TK-10 renal; 92.9% in the assay with ACHN renal. The growth with CAKI-1 renal was 78%; with A498 renal, 113%; in the assay on CCRF-CEM leukemia, 94.7%; in the assay with MOLT-4 leukemia, 84.6%.
With `CC(=O)Nc1cccc(Nc2nccc(N[C@@H](C)c3ccccc3)n2)c1`, the growth is 41.5% with SK-MEL-2 melanoma; 16.6% with EKVX NSCLC; 15.4% in the assay with SN12C renal; 25.9% in the assay with UO-31 renal; 29.1% in the assay on TK-10 renal; 12.7% in the assay with ACHN renal. Further, the growth was 29% in the assay on CAKI-1 renal, 68% in the assay on A498 renal, 24.9% in the assay on CCRF-CEM leukemia and 20.5% in the assay with MOLT-4 leukemia.
For `O=C(COc1ccc(NC(=O)Nc2ccccc2)cc1)N=Nc1c(O)[nH]c2ccc([N+](=O)[O-])cc12`, the growth in the assay on SK-MEL-2 melanoma was -69.2% (active); with EKVX NSCLC, 73.5%; in the assay on SN12C renal, 9.08% (active); in the assay on UO-31 renal it was 80.2%; in the assay on TK-10 renal, 116%; with ACHN renal, 96.2%. Also, the growth in the assay with CAKI-1 renal was 78.4%; with A498 renal, 133%; with CCRF-CEM leukemia, 18.4%; in the assay with MOLT-4 leukemia, 3.7% (active).
Consider `Cc1nc(Nc2ncc(C(=O)Nc3c(C)cccc3Cl)s2)cc(N2CCN(CCCNC(=O)COc3ccc(C4CCC(=O)NC4=O)cc3)CC2)n1` (stereo not given), for which the growth with SK-MEL-2 melanoma is 109%; in the assay with EKVX NSCLC it was 58.6%; with SN12C renal, 25.2%; with UO-31 renal it was 38.4%; with TK-10 renal it was -7.44% (active); with ACHN renal, 8.27% (active). Moreover, the growth in the assay with CAKI-1 renal is -30.7% (active); in the assay on A498 renal it was 7.95% (active); in the assay with CCRF-CEM leukemia it was 95.1%; in the assay with MOLT-4 leukemia, 48.9%.
Regarding `COc1ccc2[nH]cc(-c3nnc(N)nc3-c3cn(C)c4ncc(Br)cc34)c2c1`, the growth with SK-MEL-2 melanoma was 61.1%; in the assay with EKVX NSCLC, 88.7%; with SN12C renal, 60.2%; in the assay with UO-31 renal, 49.4%; in the assay with TK-10 renal, 46.3%; with ACHN renal, 50.8%. Moreover, the growth is 43.9% in the assay on CAKI-1 renal, 45.5% in the assay with A498 renal, 66.8% with CCRF-CEM leukemia and 56.6% with MOLT-4 leukemia.
For `CC1(c2cc3cc(Cl)ccc3oc2=O)NC(=O)c2c(/C=C/C(=O)OC3CC4CCC3(C)C4(C)C)cccc2N1` (stereo not given), the growth with SK-MEL-2 melanoma was 53.7%; in the assay on EKVX NSCLC, 49.4%; with SN12C renal, 58.5%; in the assay with UO-31 renal, 42.8%; in the assay with TK-10 renal, 79.3%; in the assay on ACHN renal, 61.7%. The growth in the assay on CAKI-1 renal was 59.6%; in the assay on A498 renal it was 118%; with CCRF-CEM leukemia, 59.4%; in the assay on MOLT-4 leukemia, 21.2%.
Regarding `O=C(Nc1ccccc1)N1CCN(c2cc(-c3cn(-c4ccccc4)nc3-c3cccc(O)c3)ccn2)CC1`, the growth is 57.4% with SK-MEL-2 melanoma; 77.1% in the assay with EKVX NSCLC; 88.8% with SN12C renal; 55.1% in the assay on UO-31 renal; 129% in the assay on TK-10 renal; 81.7% in the assay on ACHN renal. In addition, the growth with CAKI-1 renal was 70.3%; with A498 renal, 103%; with CCRF-CEM leukemia it was 36.8%; with MOLT-4 leukemia, 33%.
As to `COc1ccc(-c2ccnc(SCc3cc4ccccc4[nH]c3=O)n2)cc1OC`, the growth in the assay on SK-MEL-2 melanoma is 17.4%; in the assay on EKVX NSCLC, -16.6% (active); with SN12C renal, -37.6% (active); in the assay on UO-31 renal, -73.4% (active); in the assay on TK-10 renal, 22.9%; in the assay on ACHN renal, -76.6% (active). In addition, the growth in the assay with CAKI-1 renal was -67% (active); with A498 renal, -18.9% (active); in the assay on CCRF-CEM leukemia, 106%; in the assay on MOLT-4 leukemia, 74%.

Source of the values: PubChem BioAssay (NCI).
